Active and inactive are the calls of the source. Calls follow the shape of the dose curve; as a rule, active = well fitted curve in the direction sought with a large enough effect; inconclusive = small, poorly fitted or top-dose-only effect, or another doubt; inactive = no such curve, though single readings can be large or run the other way.
Target: Galactokinase (Homo sapiens) (UniProt P51570)
Experiment: qHTS Validation Assay for Inhibitors of Human Galactokinase (GALK) (AID 493189); also: 0% is about no effect
Conditions: purified human GALK enzyme activity, qHTS 7-point titration; series mostly up to 57.5 µM; activity change, negative = inhibition: at the top concentration
From the text: NIH Molecular Libraries Probe Production Centers Network [MLPCN]
NIH Chemical Genomics Center [NCGC]
Assay Submitter (PI): Kent Lai (University of Utah School of Medicine, 50 N Mario Capecchi Drive, Salt Lake City, UT 84132)
Inherited deficiency of galactose-1-phosphate uridyltransferase (GALT) can result in a potentially lethal disorder called Classic Galactosemia (OMIM 230400). Several lines of evidence indicate that an elevated level of galactose-1-phosphate (gal-1-p), the product of galactokinase (GALK), is a major, if not sole, pathogenic mechanism in patients with classic galactosemia. Therefore, finding inhibitors of GALK is a potential novel therapy for this inherent metabolic disease and is the long term goal of this project.
GALK (provided by the assay submitter) was assayed using ATP and D-(+)-Galactose (Sigma-Aldrich cat# G0750) as substrates. Promega Kinase-Glo Plus (cat# V3774) technology was used to detect the residual ATP following kinetic reaction. Briefly, the Kinase-Glo Plus contains Ultra-Glo [2] luciferase and D-luciferin which generates a bioluminescence signal from the remaining ATP.
NCGC Assay Protocol Summary:
Three uL/well of ATP-buffer solution (35 uM ATP, 20mM HEPES pH8.0, 5 mM MgCl2, 60 mM NaCl, 1 mM DTT, 0.01% BSA final concentration) was dispensed into 1536-well, assay plates (Greiner, solid white medium-binding plates) with Aurora Discovery BioRAPTR Flying Reagent Dispenser (FRD; Beckton-Dickenson). Compound solution (23 nL) was transferred to the assay plate using the Kalypsys 1536-pin tool. One uL/well GALK-galactose solution (5 nM GALK, 100 uM galactose, 20 mM HEPES pH8.0, 5 mM MgCl2, 60 mM NaCl, 1 mM DTT, 0.01% BSA final concentration) was then added using the FRD yielding a total kinase reaction volume of 4 uL/ well. After 1 hour of room temperature incubation, 4 uL Kinase-Glo Plus reagent was added for a final assay volume of 8 uL/ well. Luminescence was detected with the ViewLux plate reader (Perkin Elmer, Waltham, MA) after 10 min incubation using a 1 sec exposure time and 2x binning.

Chain of Galactokinase (Homo sapiens) (P51570 whole entry, looked up): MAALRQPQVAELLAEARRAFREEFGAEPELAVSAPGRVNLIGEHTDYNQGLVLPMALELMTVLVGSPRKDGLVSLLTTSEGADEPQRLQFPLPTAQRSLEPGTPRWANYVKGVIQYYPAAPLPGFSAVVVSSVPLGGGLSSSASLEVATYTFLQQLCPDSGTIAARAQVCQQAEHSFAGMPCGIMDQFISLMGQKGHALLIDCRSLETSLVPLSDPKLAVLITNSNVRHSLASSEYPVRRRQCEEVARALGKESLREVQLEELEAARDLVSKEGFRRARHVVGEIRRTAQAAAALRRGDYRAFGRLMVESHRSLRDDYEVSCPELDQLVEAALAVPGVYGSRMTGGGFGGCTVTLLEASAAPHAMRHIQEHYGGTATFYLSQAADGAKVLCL

Structure (SMILES) | activity change, negative = inhibition
CC(C)N(CCC(=O)c1ccc2ccccc2c1)Cc1ccccc1 | 0.627% (inactive)
O=C1NC(c2cccc([N+](=O)[O-])c2)=CCN1c1ccccc1O | -2.26% (inactive)
C[N+](C)(C)CCO | -4.06% (inactive)
NC(N)=NCCCCN=C(N)N | -2.27% (inactive)
COc1cccc2c1[C@@H]1CN(CCCCn3c(=O)[nH]c4c(sc5ncc(-c6ccccc6)nc54)c3=O)C[C@@H]1CO2 | 0.105% (inactive)
C[C@]12CCC(=O)C=C1CC[C@@H]1[C@@H]2[C@@H](O)C[C@@]2(C)[C@H]1CC[C@]2(O)C(=O)COC(=O)CCC(=O)O | -4.45% (inactive)
Brc1ccc([C@H]2CN3CCSC3=N2)cc1 | -1.1% (inactive)
COc1ccccc1N1CCN(CCN2C(=O)CC3(CCCC3)CC2=O)CC1 | 4.6% (inactive)
O=[N+]([O-])c1ccc(-c2nc(-c3ccc(F)cc3)c(-c3ccncc3)[nH]2)cc1 | -0.549% (inactive)
Cn1cnc2c(NCc3ccccc3)nc(NCCO)nc21 | 4.9% (inactive)
CN(C)c1cc2c(Nc3ccc4c(cnn4Cc4ccccc4)c3)ncnc2cn1 | -2.79% (inactive)

From PubChem BioAssay (NCATS)
